Sampled rows, rich in hits. Any-hit rate of the full collection: about 1.8%.
NPR1 activator – GC-A (human) enzyme activation | 370,000 compounds, 0.14% hits | P16066 | activation, % at 10 µM | HEK293 GC-A cells, cGMP TR-FRET, EC30 ANP; 0% at EC30 ANP, 100% saturating ANP | AID 1671463; in the data active means activation above about 40%
bovine MsrA act – activates bovine MsrA enzyme; purified bovine MsrA, absorbance read-out; activation, % at 10.6 µM; 360,000 compounds, 0.3% hits; in the data active means activation above about 7.5%;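 further: 0% = vehicle and 100% = reference activator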
GC-B act – GC-B (human) receptor activation; HEK293-GC-B cells, CNP EC30, cGMP TR-FRET; 0% at EC30 CNP, 100% saturating CNP; 370,000 compounds, 0.11% hits; activation, % at 10 µM; P20594;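 active means activation at 10 µM reaching about 35% in either raw or pattern-adjusted values, limit read from the data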
Target sequence (P20594 whole entry, looked up): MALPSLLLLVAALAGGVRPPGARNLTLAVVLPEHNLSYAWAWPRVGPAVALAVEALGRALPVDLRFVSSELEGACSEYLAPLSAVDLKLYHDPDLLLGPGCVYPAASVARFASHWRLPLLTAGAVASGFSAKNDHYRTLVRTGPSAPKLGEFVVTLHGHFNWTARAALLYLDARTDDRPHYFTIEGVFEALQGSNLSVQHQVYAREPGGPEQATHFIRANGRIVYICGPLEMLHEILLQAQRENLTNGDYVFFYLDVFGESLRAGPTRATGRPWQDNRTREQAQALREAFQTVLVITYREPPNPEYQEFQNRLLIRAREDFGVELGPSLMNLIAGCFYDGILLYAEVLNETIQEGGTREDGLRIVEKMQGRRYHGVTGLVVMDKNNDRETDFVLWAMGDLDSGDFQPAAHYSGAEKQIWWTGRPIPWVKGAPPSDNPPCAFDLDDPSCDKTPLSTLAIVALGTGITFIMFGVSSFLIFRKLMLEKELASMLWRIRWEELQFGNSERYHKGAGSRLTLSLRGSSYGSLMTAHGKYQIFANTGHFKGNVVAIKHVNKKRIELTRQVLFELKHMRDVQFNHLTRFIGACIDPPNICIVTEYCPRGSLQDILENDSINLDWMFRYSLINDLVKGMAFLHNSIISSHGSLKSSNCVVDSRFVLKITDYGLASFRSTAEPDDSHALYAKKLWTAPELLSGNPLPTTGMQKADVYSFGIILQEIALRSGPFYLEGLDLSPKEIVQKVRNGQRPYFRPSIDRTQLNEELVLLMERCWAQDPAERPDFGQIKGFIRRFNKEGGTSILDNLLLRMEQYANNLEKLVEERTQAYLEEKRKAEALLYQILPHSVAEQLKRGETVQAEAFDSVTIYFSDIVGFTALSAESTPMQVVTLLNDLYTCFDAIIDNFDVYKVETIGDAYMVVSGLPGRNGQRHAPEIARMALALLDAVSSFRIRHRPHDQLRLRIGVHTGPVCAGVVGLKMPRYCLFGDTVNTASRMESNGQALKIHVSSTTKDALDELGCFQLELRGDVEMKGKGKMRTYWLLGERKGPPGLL
m5-HT2A agonist – mouse HTR2A agonism via beta-arrestin recruitment. P35363. CHO-K1 mHTR2A beta-arrestin complementation, luminescence; percent of 30 µM serotonin response. activation, % at 7.6 µM. 360,000 compounds, 0.66% hits. AID 624169;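 active means activation above a run cutoff, the mean activation of all tested compounds plus 3 SD, cut at about 14% in these data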;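 further: 0% = plate median of compound wells and 100% = 30 µM serotonin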
MsrA inhibitor – inhibitors of bovine MsrA; purified bovine MsrA, absorbance read-out; 360,000 compounds, 0.75% hits; inhibition, % at 15.5 µM; in the data active means inhibition above about 4.5%;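 further: 0% = vehicle wells with enzyme and 100% = reference inhibitor wells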
* hit, by the source's call; · = not tested or not shown.

SMILES	NPR1 activator	bovine MsrA act	GC-B act	m5-HT2A agonist	MsrA inhibitor
O=C(Cc1cccs1)N/N=C/C=C/c1ccccc1[N+](=O)[O-]	-4	-11	-1	0	1
CC(/C=N/NC(=O)c1ccncc1)=C\c1ccccc1	-4	-8	-12	3	5.2*
CCOC(=O)C1CCN(C(=O)c2ccc3c(=O)n4nc(Nc5ccccc5)sc4nc3c2)CC1	34	-3	40*	2	-1
COc1cc(C(=O)NC2CCN(C)CC2)ccc1Nc1ncc2c(n1)N(Cc1ccccc1)CCC(=O)N2C	33	-7	38*	-3	-1
Cc1c(NC(=S)N/N=C/c2ccc(O)cc2)c(=O)n(-c2ccccc2)n1C	0	-3	2	-2	4.8*
C/C(=N\NC(=O)c1ccc(O)cc1)c1cc2ccccc2o1	-4	-4	-4	0	4.6*
COc1ccc(OC)c(N=c2oc3cc(O)ccc3cc2C(N)=O)c1	56*	-5	0	-1	1
O=S(=O)(c1cccc2cccnc12)N1CCN(c2ccc(F)cc2)CC1	1	-3	-4	-5	-1
Cc1ccc(C)c(-n2sc3ccc(F)cc3c2=O)c1	10	13*	13	-3	1
CCOC(=O)C1CCN(C2=NC(=O)/C(=C/c3ccc(Cl)cc3)S2)CC1	-5	-3	-4	-1	4.7*
C[C@@H]1CN([C@H](C)CO)C(=O)CCCn2nncc2CO[C@H]1CN(C)C(=O)Nc1ccc2c(c1)OCCO2	4	·	1	·	1
Cc1ccc(/C=C2\SC(N3CCCC3)=NC2=O)cc1	-1	·	-3	·	4.6*
COc1cc(/C=N/NC(=O)c2sc(N)c(C#N)c2C)ccc1O	·	-16	·	-8	8.4*
CN1CCN(C(=O)c2cnn3c(C(F)(F)F)cc(-c4cccs4)nc23)CC1	6	-6	6	-3	2
O=C(CCc1ccccc1)N1CCN(c2ccccc2F)CC1	-3	-1	1	-1	0
CC(=O)Oc1cccc(C2C3=C(CC(C)(C)CC3=O)Nc3ccccc3N2C(C)=O)c1 (stereo not given)	-5	-6	-2	3	3
CC(=O)Nc1ccc(/C=C(\C#N)C(=O)NC2CCCCC2)cc1	6	-1	-8	-2	4.6*
O=C(O)c1cc([N+](=O)[O-])c(Sc2nc3ccccc3[nH]2)c([N+](=O)[O-])c1	4	-3	8	2	0
O=C(OCc1ccccc1)[C@H](Cc1ccccc1)NC(=O)[C@@H]1CC=C[C@@H]2CCN(CCc3ccccc3)C(=O)[C@@H]21	-2	·	-9	·	·
CN(C)S(=O)(=O)n1cc(/C=C(\NC(=O)c2ccccc2F)C(=O)NCCN2CCOCC2)c2ccccc21	0	-6	-1	-1	1
CC(=O)Nc1c(-c2ccc(C(F)(F)F)cc2)nc2ncccn12	3	·	-2	·	·
Cc1ccc(Nc2c(-c3ccc(N4CCOCC4)cc3)nc3cnccn23)cc1	17	-10	3	4	3
COc1ccc(COc2cc(-c3cccc(OC)c3)nc3ccc(NC(=O)C(C)C)cc23)cc1	52*	-4	55*	-9	1
COc1ccc(-c2noc(CN(C)C(=O)c3ccc4c(c3)OCO4)n2)cc1OC	-3	-2	-1	4	0
CC1=C(C(=O)N2CCOCC2)C(c2ccc(O)cc2)NC(=S)N1 (stereo not given)	32	3	41*	0	2
SMILES	NPR1 activator	bovine MsrA act	GC-B act	m5-HT2A agonist	MsrA inhibitor
COC(=O)C1=C(C)N(Cc2cccc(C(F)(F)F)c2)C(=NCc2ccccc2C(F)(F)F)NC1c1cccc(F)c1 (stereo not given)	-14	·	-14	·	-1
C/C(=N\NS(=O)(=O)c1ccc([N+](=O)[O-])cc1)c1ccc(NC(=O)c2ccco2)cc1	-2	-4	6	-1	4.6*
COC(=O)[C@]12C[C@H](CC(=O)NCCc3ccccc3OC)C(=O)N(Cc3ccc4c(c3)OCO4)C1=C[C@H](C(C)C)O[C@@H]2C1CC1	-8	·	-13	·	·
O=C(CSc1nc2ccccc2n1Cc1ccccc1Cl)N/N=C\c1cccc(Oc2ccccc2)c1	8	·	11	·	·
CC1OC(CC(=O)O)CC2=C1C(=O)c1c(O)cccc1C2=O (stereo not given)	13	67*	2	-12	9.9*
Brc1ccc(N=NNc2ccccc2)cc1	45*	-2	-9	4	0
CCOC(=O)N[C@H](C(=O)N1CCC[C@H]1C(=O)NCCc1ccccc1Cl)c1ccccc1	-3	·	-5	·	0
Cc1cc(C)c(S(=O)(=O)N2CCOCC2)c(C)c1N(C)S(=O)(=O)c1ccccc1	-3	-3	2	-4	-1

Screens (PubChem)
